# Test results taken from PubChem BioAssay (NCATS).
# Results filed as inconclusive are left out. A call without a number means that no potency is given here. Activity calls are given as the source filed them. Unless noted, calls follow the shape of the dose curve; as a rule, active = well fitted curve in the direction sought with a large enough effect; inconclusive = small, poorly fitted or top-dose-only effect, or another doubt; inactive = no such curve, though single readings can be large; an effect the other way counts as inactive or inconclusive.
# Key:
# [1] = system: Zika virus NS2B-NS3 protease; assay: Primary screen GU AMC qHTS for Zika virus inhibitors (AID 1347154); also: nearly all actives have a fitted effect of over 70% in size
# Summary of the method: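 Fluorogenic AMC-substrate cleavage by noncovalent NS2B-NS3 protease complex (25 nM, pH 8.0 Tris buffer with Tween 20) followed for 15 minutes at room temperature (~20% conversion). Percent inhibition from ex340/em450 signal change, fitted by 4-parameter Hill equation.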
# [2] = Primary qHTS for small molecule stabilizers of the endoplasmic reticulum resident proteome: Secreted ER Calcium Modulated Protein (SERCaMP) assay (AID 1508630)
# Summary of the method: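 GLuc-SERCaMP-expressing SH-SY5Y cells, pretreated 16 h with compound, are challenged with thapsigargin to empty ER calcium stores; after 4 h, coelenterazine is added directly to the medium and luminescence is imaged.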
# [3] = qHTS Assay for Lipid Storage Modulators (AID 1519; calls by dose curve); conditions: Drosophila S3 cells, BODIPY lipid droplet/cell ratio, laser cytometry, cells loaded with oleic acid
# Summary of the method: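 Cells seeded at 5,000 per well were treated with compounds over a concentration series and loaded with oleic acid (400 uM, as added). Lipid droplet fluorescence (488 nm excitation, 500-530 nm channel) was read by laser-scanning cytometry and normalized to 20 uM Triacsin C.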
# [4] = target: Ubiquitin carboxyl-terminal hydrolase 1 (Homo sapiens) (UniProt O94782); assay: Inhibitors of USP1/UAF1: Pilot qHTS (AID 504865);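 also: rhodamine fluorescence freed from ubiquitin-rhodamine substrate followed over time; top concentration of the series differs between compounds; nearly all actives have a fitted effect of over 35% in size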
# Summary of the method: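 Enzyme-free wells gave the negative control, while test wells held 1nM USP1/UAF1 preincubated with compound for 15 min at room temperature. Ub-Rho at 150nM final started the reaction, and fluorescence at 480/540 nm was recorded kinetically.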
# [5] = target: DNA dC->dU-editing enzyme APOBEC-3G (Homo sapiens) (UniProt Q9HC16); assay: qHTS for inhibitors of Vif-A3G interactions: Validation (AID 588379)
# Summary of the method: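 HeLa cells stably expressing Vif and A3G-eYFP, 700 cells/well, incubated overnight at 37 deg C, then exposed to compound overnight at 37 deg C. Inhibition of Vif-mediated degradation read as increased yellow fluorescence (Ex 488/Em 500-530) by laser-scanning cytometry.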
# Chain of Ubiquitin carboxyl-terminal hydrolase 1 (Homo sapiens) (O94782 whole entry, looked up): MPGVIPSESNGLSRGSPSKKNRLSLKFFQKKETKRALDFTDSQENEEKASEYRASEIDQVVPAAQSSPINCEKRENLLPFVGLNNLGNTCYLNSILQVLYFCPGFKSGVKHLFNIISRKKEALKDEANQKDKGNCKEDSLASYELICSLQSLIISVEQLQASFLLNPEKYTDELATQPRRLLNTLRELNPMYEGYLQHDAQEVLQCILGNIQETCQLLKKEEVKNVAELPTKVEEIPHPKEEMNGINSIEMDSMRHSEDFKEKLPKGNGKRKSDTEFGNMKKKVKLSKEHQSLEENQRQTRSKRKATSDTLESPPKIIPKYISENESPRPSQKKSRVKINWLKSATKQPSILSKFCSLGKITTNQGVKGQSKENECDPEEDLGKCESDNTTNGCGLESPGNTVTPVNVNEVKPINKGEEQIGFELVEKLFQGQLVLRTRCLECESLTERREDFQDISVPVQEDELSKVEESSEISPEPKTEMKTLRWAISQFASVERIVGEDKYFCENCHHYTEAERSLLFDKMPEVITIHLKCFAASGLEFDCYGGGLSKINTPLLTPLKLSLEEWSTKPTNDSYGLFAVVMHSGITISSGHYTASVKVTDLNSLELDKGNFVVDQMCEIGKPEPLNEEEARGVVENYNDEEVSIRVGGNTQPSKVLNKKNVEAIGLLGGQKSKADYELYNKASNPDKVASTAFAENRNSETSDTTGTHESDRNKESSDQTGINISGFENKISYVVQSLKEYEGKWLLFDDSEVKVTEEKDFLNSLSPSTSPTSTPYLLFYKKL
# Chain of DNA dC->dU-editing enzyme APOBEC-3G (Homo sapiens) (Q9HC16 whole entry, looked up): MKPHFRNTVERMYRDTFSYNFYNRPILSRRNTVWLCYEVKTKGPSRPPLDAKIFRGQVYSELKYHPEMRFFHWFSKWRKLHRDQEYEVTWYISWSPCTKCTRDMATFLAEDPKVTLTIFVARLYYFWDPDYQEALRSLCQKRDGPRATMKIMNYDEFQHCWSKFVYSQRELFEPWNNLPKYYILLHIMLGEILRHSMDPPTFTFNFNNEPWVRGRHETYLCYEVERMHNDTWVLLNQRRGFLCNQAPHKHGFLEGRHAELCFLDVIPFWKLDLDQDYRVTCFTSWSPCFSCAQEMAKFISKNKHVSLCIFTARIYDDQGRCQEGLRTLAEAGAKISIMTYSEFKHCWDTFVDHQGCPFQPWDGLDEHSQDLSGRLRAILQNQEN
SMILES,Potency [1],Potency [2],"activity change, negative = inhibition ([3]; at 57.5 µM (top of the series))",max response ([3]; measured here: cell count channel max response) [%],max response ([3]; measured here: lipid channel max response) [%],Potency [4],Potency [5]
CC1CC2CCC(O2)C(C)C(=O)OC(C)CC2CCC(O2)C(C)C(=O)OC(C)CC2CCC(O2)C(C)C(=O)OC(C)CC2CCC(O2)C(C)C(=O)O1 (centres undefined),inactive,inactive,–,–,–,–,–
C=C(C)[C@H]1C2C(=O)O[C@H]1[C@H]1OC(=O)[C@@]34O[C@@H]3C[C@]2(O)[C@@]14C,inactive,inactive,2.82% (inactive),7.99,11,inactive,inactive
